This is a sample that favours compounds with a hit; in the whole collection about 1.8% have one here.
m5-HT2A agonist = activates the mouse 5-HT2A serotonin receptor | CHO-K1 mHTR2A beta-arrestin complementation, luminescence; percent of 30 µM serotonin response | activation, % at 7.6 µM | actives 0.66% (n = 360,000) | AID 624169;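 active = activation above a run cutoff, the mean activation of all tested compounds plus 3 SD, cut at about 14% in these data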;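 note: 0% = plate median of compound wells and 100% = 30 µM serotonin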
MsrA inhibitor = inhibits bovine methionine sulfoxide reductase A. purified bovine MsrA, absorbance read-out. inhibition, % at 15.5 µM. actives 0.75% (n = 360,000);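 note: 0% = vehicle wells with enzyme and 100% = reference inhibitor wells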
NPR1 activator = GC-A (human) enzyme activation. P16066. HEK293 GC-A cells, cGMP TR-FRET, EC30 ANP; 0% at EC30 ANP, 100% saturating ANP. activation, % at 10 µM. actives 0.14% (n = 370,000). AID 1671463; in the data active = activation above about 40%
MsrA act = activators of bovine methionine sulfoxide reductase A; purified bovine MsrA, absorbance read-out; activation, % at 10.6 µM; actives 0.3% (n = 360,000); in the data active = activation above about 7.5%;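 note: 0% = vehicle and 100% = reference activator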
GC-B act = GC-B (human) receptor activation; P20594; activation, % at 10 µM; actives 0.11% (n = 370,000); HEK293-GC-B cells, CNP EC30, cGMP TR-FRET; 0% at EC30 CNP, 100% saturating CNP;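 active = activation at 10 µM reaching about 35% in either raw or pattern-adjusted values, limit read from the data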
Target sequence (P20594 whole entry, looked up): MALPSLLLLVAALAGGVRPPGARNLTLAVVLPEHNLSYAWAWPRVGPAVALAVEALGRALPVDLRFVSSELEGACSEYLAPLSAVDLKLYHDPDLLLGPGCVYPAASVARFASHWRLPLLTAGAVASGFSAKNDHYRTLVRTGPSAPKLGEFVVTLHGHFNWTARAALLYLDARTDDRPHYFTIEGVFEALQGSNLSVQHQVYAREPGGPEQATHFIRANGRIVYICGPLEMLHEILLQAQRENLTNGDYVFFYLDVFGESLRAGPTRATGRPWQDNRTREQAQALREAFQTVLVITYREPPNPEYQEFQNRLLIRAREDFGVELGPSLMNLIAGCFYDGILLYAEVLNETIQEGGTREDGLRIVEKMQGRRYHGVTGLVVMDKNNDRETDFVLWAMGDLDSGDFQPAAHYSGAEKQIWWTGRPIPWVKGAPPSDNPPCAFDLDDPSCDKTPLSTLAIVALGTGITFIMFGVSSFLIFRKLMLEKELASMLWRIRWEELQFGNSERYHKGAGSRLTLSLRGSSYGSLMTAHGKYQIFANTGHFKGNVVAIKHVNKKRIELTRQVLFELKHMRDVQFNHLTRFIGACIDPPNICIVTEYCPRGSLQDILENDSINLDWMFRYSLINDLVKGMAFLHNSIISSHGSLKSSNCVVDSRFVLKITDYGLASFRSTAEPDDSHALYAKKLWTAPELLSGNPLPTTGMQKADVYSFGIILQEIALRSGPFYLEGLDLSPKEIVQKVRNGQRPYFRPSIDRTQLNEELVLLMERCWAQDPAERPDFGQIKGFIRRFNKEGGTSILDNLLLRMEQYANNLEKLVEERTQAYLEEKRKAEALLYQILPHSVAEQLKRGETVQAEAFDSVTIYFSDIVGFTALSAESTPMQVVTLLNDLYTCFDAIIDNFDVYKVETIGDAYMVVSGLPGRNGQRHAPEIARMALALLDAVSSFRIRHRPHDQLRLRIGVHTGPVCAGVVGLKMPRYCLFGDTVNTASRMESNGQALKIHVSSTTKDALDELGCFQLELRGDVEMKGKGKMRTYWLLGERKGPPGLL
MsrA conf = bovine MsrA inhibition, confirmed; inhibition, % at 15.5 µM; AID 651822; shares compounds with MsrA inhibitor; actives 41% (n = 2,300); purified bovine MsrA, absorbance read-out;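 note: coupled to thioredoxin reductase with NADPH and selenocystamine and DMSO as substrate; 0% = vehicle only and 100% = full effect of reference inhibitor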
Starred values were filed as active, the others as inactive; . = no result given. Cut-off read from the data, not from the text of the source, unless noted: active = inhibition above about 4.5%; inactive = the rest.

SMILES	m5-HT2A agonist	MsrA inhibitor	NPR1 activator	MsrA act	GC-B act	MsrA conf
CN1CCN(Cc2coc3c(Cl)cc(Cl)cc3c2=O)CC1	0.0	-1.3	1.2	-2.3	2.9	.
Cc1cccc(C)c1NC(=O)/C(C#N)=C/c1cccs1	0.9	6.9*	1.1	-9.2	2.2	4.1
COC(=O)c1ccc(NC2=CC(=O)CC(C)(C)C2)cc1	2.0	4.9*	-3.4	-5.5	-4.1	5.0*
CSc1ccc(/C=C/C(=O)NC(=O)c2ccccc2O)cc1	2.8	6.0*	0.9	-12.5	-0.1	4.7*
CC(=O)N1[C@H](CO)[C@@H](c2ccccc2)[C@@H]1CN(C(=O)c1ccc(F)cc1)C(C)C	.	.	-4.6	.	-2.3	.
CO[C@H]([C@H](C)/C=C/N(C)C=O)[C@@H](C)C(=O)CC[C@H](C)[C@H](O)[C@H](C)[C@H]1OC(=O)/C=C/C(C)=C/C[C@H](O)C[C@@H]2C=CC[C@@H](C[C@H](OC)C(C)(O)[C@@H](OC)C[C@@H](OC)[C@@H]1C)O2 (stereo not given in full)	.	.	-28.2	.	-31.1	.
CN(CCO)c1ccc2c(c1)Oc1ccccc1CN(Cc1cn(Cc3ccccc3C(F)(F)F)nn1)S2(=O)=O	.	.	0.2	.	-0.6	.
Cc1cc(C)c[n+](-c2[nH]c(=O)sc2/C=N/NC([S-])=Nc2ccccc2)c1	1.2	4.9*	-2.5	-3.2	-3.9	6.2*
CCOC(=O)N1CCC(N2C(=O)c3ccccc3C2Nc2ccccc2C)CC1 (stereo not given)	-4.4	1.7	-15.8	-2.9	-12.3	.
CC(=O)C(Sc1ncnc2c1nnn2-c1ccc(F)cc1)C(=O)N(C)C (stereo not given)	.	5.7*	29.8	.	9.3	2.6
COc1ccccc1C1CCN(C(=O)c2cccc([N+](=O)[O-])c2)CC1	2.5	-0.6	7.2	-1.7	2.5	.
N#CC1=C(N)Oc2c(O)cc3ccccc3c2C1c1ccsc1 (stereo not given)	-5.3	8.5*	-6.7	-3.8	-4.1	10.4*
O=C(NCc1ccc(F)cc1)c1cc(C2CCCCN2C(=O)c2ccccc2)on1 (stereo not given)	-6.8	0.0	5.4	-0.8	3.2	.
Cc1ccccc1-c1nnc2n1N=C(c1ccc(O)c(O)c1)CS2	.	.	3.8	.	-4.8	.
CCN(CC)c1ccc(/C=N/Nc2nn[nH]n2)cc1	3.8	6.4*	-5.3	-9.8	1.5	3.9
Cc1cccc(NC(=O)n2ccc3ccc(-c4ccc5cc[nH]c5c4)cc32)c1	.	.	-10.6	.	-0.4	.
O=C(CCCN1C(=O)c2cccc3cccc(c23)C1=O)N1CCN(c2ccccc2O)CC1	2.5	5.1*	-0.9	2.4	3.2	1.7
CCN(c1ccccc1)P(=O)(Nc1ccccc1)Nc1ccccc1	0.3	-0.1	-14.3	-4.3	-8.8	.
CC(Oc1ccccc1)C(=O)Nc1ccc(C(N)=O)cc1 (stereo not given)	-2.6	-1.1	-0.7	-3.3	3.7	.
CC(=O)N1CCCN(Cc2cn(-c3cc(C)ccc3C)nc2-c2ccccc2)CC1	0.6	5.0*	-3.4	3.2	-2.7	-0.5
CCCCc1cc(=O)oc2c(CN(C)C)c(O)c(Cl)cc12	-6.9	5.0*	8.2	-4.8	-1.7	2.3
c1csc(-c2nnc(-c3ccc(N4CCOCC4)cc3)o2)c1	-0.7	5.2*	11.4	-3.3	-5.3	3.9
COCCCNC(=S)N/N=C/c1ccc2c(c1)OCO2	-4.2	5.5*	2.3	-3.5	7.1	4.9*
CCN(CC)c1ccc(NC(=O)CSc2nc3ccccc3c(=O)n2-c2ccc(C)cc2)cc1	.	.	-1.4	.	7.3	.
Cc1ccc(C2NC(=S)NC3=C2C(=O)CC(C)(C)C3)cc1 (stereo not given)	-1.9	4.8*	1.2	4.8	0.1	1.1
SMILES	m5-HT2A agonist	MsrA inhibitor	NPR1 activator	MsrA act	GC-B act	MsrA conf
CCOC(=O)C(=CNc1ccc(N2CCOCC2)cc1)C(=O)OCC	1.2	3.3	2.4	-4.5	2.5	.
Nc1ncnc(NCc2ccccc2)c1[N+](=O)[O-]	1.7	4.9*	4.6	-10.1	0.5	1.6
CC(OC(=O)CCOc1ccccc1)C(=O)Nc1ccc(Cl)cn1 (stereo not given)	6.9	0.9	-0.1	-15.2	-1.0	.
CC(NC(=O)C1CCN(C(=O)Nc2ccccc2)CC1)c1ccccc1Cl (stereo not given)	-7.1	0.0	0.8	-0.9	-2.3	.
CC(=O)NN1C(=O)c2ccc3c4c(ccc(c24)C1=O)C(=O)N(NC(C)=O)C3=O	5.2	29.0*	1.2	-4.0	-2.8	22.4*
Cc1nc(Cl)cc(N/N=C/c2ccc(O)cc2O)n1	-3.4	5.7*	7.0	-8.5	-8.7	6.2*
C/C(=N\NC(=O)c1cccc(C)c1)c1ccc(N2CCOCC2)cc1	2.9	5.3*	4.5	-10.8	-1.5	2.8
O=C(O)c1ccc([N+](=O)[O-])c2c1C(=O)c1ccccc1C2=O	0.4	2.6	3.5	-2.5	4.5	.
COc1cc(/C=N\Nc2nc3ccccc3o2)cc(OC)c1OC	-1.4	5.2*	19.7	-4.3	3.1	3.0
COc1cc2c(cc1O)CC[n+]1cc3c(OC)c(OC)ccc3cc1-2	-2.1	5.2*	-15.4	-4.1	-16.1	2.9
CN(C)c1ccc(/C=N/N=C2/SC(CC(=O)O)C(=O)N2c2ccc(O)cc2)cc1 (stereo not given)	-0.4	5.4*	3.5	-5.8	3.3	5.0*
CC(C)[C@H](NC(=O)c1ccccc1)C(=O)N1CCC[C@H]1C(=O)NCc1ccccc1	.	-0.8	2.5	.	6.1	.
COC(=O)[C@@H]1[C@H](O[Si](C)(C)C(C)(C)C)[C@H]2O[C@H]2C[C@H]1S(=O)(=O)c1ccccc1	.	.	0.3	.	-0.1	.
COC(=O)c1ccc(-c2ccc(/C=N/NC(=O)Cc3nnc(N)s3)o2)cc1	4.3	4.8*	0.1	1.4	-6.2	3.5
COC(=O)[C@]12C[C@H](CC(=O)NCc3cccc(C(F)(F)F)c3)C(=O)N(CCC3=CCCCC3)C1=C[C@H](C(C)C)O[C@@H]2C1CC1	.	.	-2.6	.	2.5	.
COc1ccc(/C=N/N=C2\SC(CC(=O)O)C(=O)N2c2ccccc2)c(OC)c1 (stereo not given)	-1.0	4.7*	1.5	-6.2	6.9	6.1*
C/C(=N\Nc1ccc(C(=O)O)cc1)c1ccc(-n2ccnc2)cc1	-3.6	6.5*	-4.9	-2.9	-3.3	4.5*
O=C(CNC(=O)c1ccco1)N=Nc1c(O)[nH]c2ccc([N+](=O)[O-])cc12	-2.6	5.8*	-7.5	-1.7	-0.6	2.5
CCCNC(=O)COC(=O)/C=C/c1ccc(C)o1	2.4	5.8*	-7.0	-1.9	-0.2	5.5*
CCc1nnc(N/N=C/c2c(Cl)cccc2Cl)n1N	1.5	-0.2	-6.1	5.3	-2.5	.
O=C(N/N=C/c1ccc[nH]1)c1cc(-c2cccs2)nc2ccccc12	-7.2	4.9*	-1.7	-2.1	0.3	4.5
S=C(Nc1ccc(Br)cc1)OC1CCC12CCC(c1ccccc1)CC2 (stereo not given)	.	.	0.5	.	-6.9	.
COC(=O)[C@]12C[C@H](CC(=O)NCCCN3CCCC3=O)C(=O)N(Cc3ccco3)C1=C[C@H](C(C)(C)C)O[C@@H]2C	.	.	-5.5	.	-5.4	.
CCN(CC)C(=O)CC[C@@H]1CC[C@]2(CCCN(C(=O)C3CCCCC3)C2)O1	.	.	2.0	.	-1.8	.
CCS(=O)(=O)N1CCN(c2ccc([N+](=O)[O-])c(NCc3cccnc3)c2)CC1	-2.7	5.4*	-0.7	-13.6	1.6	1.6
Cc1cc(C(=O)N/N=C/c2ccc[nH]2)n[nH]1	-3.2	5.3*	-3.7	-5.9	-1.3	4.1

From PubChem
